Test results as given in PubChem BioAssay (EPA / NIEHS).
A structure can be active in one record and inactive in another. Active and inactive are the calls of the source. How the source made its calls: active means hit-call score of the fitted dose curve at least 0.9, where 1 is the maximum; inactive means score below 0.9.

Key:
[1] = read-out: Monocyte Chemoattractant Protein-1 (MCP1), CCL2 (gene 6347); assay: BSK_LPS_MCP1: BioMAP Diversity Plus: LPS Assay for Monocyte Chemoattractant Protein-1 (MCP1) Biomarker Activity (AID 2283081); settings: primary human HUVEC with PBMC; actives raise or lower the signal;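 on AC50: co-culture stimulated with LPS; secreted MCP-1 protein quantified by ELISA in culture supernatant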
In short: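 Secreted MCP-1 read by ELISA at 24 h post-dosing in an LPS-activated co-culture of endothelial cells with peripheral blood mononuclear cells. Fits run in both directions, DMSO as baseline; parallel SRB staining tracks overt cytotoxicity.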

[2] = BSK_LPS_PGE2: BioMAP Diversity Plus: LPS Assay for Prostaglandin E2 (PGE2) Biomarker Activity (AID 2283082); settings: primary human HUVEC with PBMC; actives raise or lower the signal;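 on AC50: secreted prostaglandin E2 measured by ELISA in LPS-stimulated co-culture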
In short: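 Primary human endothelial cells and blood mononuclear cells, co-cultured with LPS, receive test chemical; PGE2 ELISA follows at 24 h, with SRB-stained parallel cultures flagging cytotoxicity.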

[3] = read-out: Macrophage colony-stimulating factor (MCSF), CSF1 (gene 1435); assay: BSK_LPS_MCSF: BioMAP Diversity Plus: LPS Assay for Macrophage colony-stimulating factor (MCSF) Biomarker Activity (AID 2283083); settings: primary human HUVEC with PBMC; actives raise or lower the signal
In short: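 Bidirectional fitting against DMSO was applied to M-CSF levels read by ELISA at 24 h post-dose. The system pairs human umbilical vein endothelium with peripheral blood mononuclear cells; parallel SRB staining tracked cytotoxicity.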

[4] = read-out: Tissue Factor, F3 (gene 2152); assay: BSK_LPS_TissueFactor: BioMAP Diversity Plus: LPS Assay for Tissue Factor Biomarker Activity (AID 2283084); settings: primary human HUVEC with PBMC; actives raise or lower the signal
In short: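 Compound was added to an endothelial cell/PBMC co-culture, and after 24 h tissue factor (CD142) was read by ELISA. Gain or loss of signal was fitted against a DMSO baseline, and parallel SRB staining (560 nm) tracked overt cytotoxicity.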

[5] = read-out: Tumor necrosis factor (Homo sapiens) (UniProt P01375); assay: BSK_LPS_TNFa: BioMAP Diversity Plus: LPS Assay for Tumour Necrosis Factor alpha (TNFa) Biomarker Activity (AID 2283085); settings: primary human HUVEC with PBMC; actives raise or lower the signal;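 on AC50: TNFa protein level quantified by ELISA in the co-culture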
In short: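 ELISA-based TNFa endpoint in a human endothelial–PBMC co-culture sampled 24 h post-exposure. Curves were fitted in both directions using DMSO as baseline of activity.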

[6] = read-out: Vascular cell adhesion molecule 1 (VCAM1), VCAM1 (gene 7412); assay: BSK_LPS_VCAM1: BioMAP Diversity Plus: LPS Assay for Vascular cell adhesion molecule 1 (VCAM1) Biomarker Activity (AID 2283086); settings: primary human HUVEC with PBMC; actives raise or lower the signal
In short: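 Measured by ELISA: VCAM-1 in LPS-activated HUVEC/PBMC co-cultures 24 h after treatment. Values reflect bidirectional fitting with DMSO as baseline.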

CD38, CD38 (gene 952) = assay: BSK_SAg_CD38: BioMAP Diversity Plus: SAg Assay for CD38 Biomarker Activity (AID 2283087); settings: primary human HUVEC with PBMC; actives raise or lower the signal
In short: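 Measures CD38 on a human endothelial/PBMC co-culture driven by SEB and TSST-1, 24 h after compound exposure, using ELISA with fluorescence detection; DMSO defines baseline for bidirectional curve fitting.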

CD40, CD40 (gene 958) = assay: BSK_SAg_CD40: BioMAP Diversity Plus: SAg Assay for CD40 Biomarker Activity (AID 2283088); settings: primary human HUVEC with PBMC; actives raise or lower the signal
In short: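 CD40 is measured by fluorescence ELISA in an endothelial/PBMC primary human co-culture at 24 h post-dose. Fitting is bidirectional, DMSO baseline. Parallel SRB staining (560 nm) flags cytotoxicity.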

CD69, CD69 (gene 969) = assay: BSK_SAg_CD69: BioMAP Diversity Plus: SAg Assay for CD69 Biomarker Activity (AID 2283089); settings: primary human HUVEC with PBMC; actives raise or lower the signal;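 on AC50: cell surface CD69 protein quantified by ELISA with fluorescence detection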
In short: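 Values derive from bidirectional fitting relative to DMSO vehicle. Cells: umbilical vein endothelium plus peripheral blood mononuclear cells, treated 24 h before fluorescent ELISA for CD69.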

[7] = read-out: Monocyte Chemoattractant Protein-1 (MCP1), CCL2 (gene 6347); assay: BSK_SAg_MCP1: BioMAP Diversity Plus: SAg Assay for Monocyte Chemoattractant Protein-1 (MCP1) Biomarker Activity (AID 2283090); settings: primary human HUVEC with PBMC; actives raise or lower the signal
In short: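 Values derive from bidirectional fitting of ELISA-measured MCP1 against DMSO controls. Readings were taken 24 h after dosing human vascular endothelial cells co-cultured with peripheral blood mononuclear cells under superantigen stimulation.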

[8] = read-out: E-selectin (Homo sapiens) (UniProt P16581); assay: BSK_SAg_Eselectin: BioMAP Diversity Plus: SAg Assay for Eselectin Biomarker Activity (AID 2283091); settings: primary human HUVEC with PBMC; actives raise or lower the signal
In short: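 Cell-surface E-selectin is read by ELISA at 24 h in the SAg co-culture of HUVEC and PBMC. Curves are fitted in both directions relative to DMSO. Parallel SRB total-protein staining tracks overt toxicity.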

[9] = read-out: Monokine induced gamma interferon (MIG), CXCL9 (gene 4283); assay: BSK_SAg_MIG: BioMAP Diversity Plus: SAg Assay for Monokine induced gamma interferon (MIG) Biomarker Activity (AID 2283092); settings: primary human HUVEC with PBMC; actives raise or lower the signal
In short: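 Values reflect bidirectional fitting of ELISA-measured MIG against DMSO vehicle, taken 24 h after dosing of a co-culture of human umbilical vein endothelial cells and peripheral blood mononuclear cells.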

[10] = BSK_SAg_PBMCCytotoxicity: PBMC Cytotoxicity Assessment in the BioMAP Diversity Plus: SAg Assay (AID 2283093); settings: primary human HUVEC with PBMC;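 further: fitted both ways against DMSO so a hit may be loss or gain of signal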;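 on AC50: PBMC superantigen activated with SEB plus TSST-1 one hour after compound addition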
In short: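 PBMC viability by Alamar Blue reduction, fluorescence read at 546/580 nm after 6 h dye exposure. Cells were dosed 1 h before SEB plus TSST-1 activation (20 ng/mL final each), then held 90 h; endothelial/PBMC human co-culture.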

[11] = read-out: Interleukin-8 (IL8), CXCL8 (gene 3576); assay: BSK_SAg_IL8: BioMAP Diversity Plus: SAg Assay for Interleukin-8 (IL8) Biomarker Activity (AID 2283094); settings: primary human HUVEC with PBMC; actives raise or lower the signal
In short: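 Primary human endothelial cells with PBMC, exposed 24 h; IL-8 determined by ELISA, analysed bidirectionally relative to DMSO.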

[12] = BSK_SAg_Proliferation: Cell Proliferation Assessment in the BioMAP Diversity Plus: SAg Assay (AID 2283095); settings: primary human HUVEC with PBMC;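 further: relative cell number as total protein by SRB absorbance in sub-confluent culture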
In short: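 A human primary co-culture of umbilical vein endothelium and blood mononuclear cells receives compound; relative cell number is quantified at 96 h by SRB staining and 560 nm absorbance, with DMSO-referenced bidirectional curve fitting.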

[13] = BSK_SAg_SRB: Viability Assessment in the BioMAP Diversity Plus: SAg Assay (AID 2283096); settings: primary human HUVEC with PBMC;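 further: cells read one day after compound addition; hits may be either gain or loss of signal compared with DMSO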
In short: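 Compounds were added to a human vascular co-culture of umbilical vein endothelium and PBMC. After 24 h, parallel cultures were fixed with 10% TCA, stained with 0.1% sulforhodamine B and read at 560 nm. Gain or loss of signal was fitted relative to DMSO.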

Measured: AC50

Tumor necrosis factor (Homo sapiens), sequence (P01375 whole entry, looked up): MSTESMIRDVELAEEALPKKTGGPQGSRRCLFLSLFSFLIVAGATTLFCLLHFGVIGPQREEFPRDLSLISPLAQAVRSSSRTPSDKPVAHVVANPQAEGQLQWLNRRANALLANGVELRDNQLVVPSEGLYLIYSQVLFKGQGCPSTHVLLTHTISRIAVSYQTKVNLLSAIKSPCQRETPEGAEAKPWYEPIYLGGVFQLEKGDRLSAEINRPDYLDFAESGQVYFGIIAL
E-selectin (Homo sapiens), sequence (P16581 whole entry, looked up): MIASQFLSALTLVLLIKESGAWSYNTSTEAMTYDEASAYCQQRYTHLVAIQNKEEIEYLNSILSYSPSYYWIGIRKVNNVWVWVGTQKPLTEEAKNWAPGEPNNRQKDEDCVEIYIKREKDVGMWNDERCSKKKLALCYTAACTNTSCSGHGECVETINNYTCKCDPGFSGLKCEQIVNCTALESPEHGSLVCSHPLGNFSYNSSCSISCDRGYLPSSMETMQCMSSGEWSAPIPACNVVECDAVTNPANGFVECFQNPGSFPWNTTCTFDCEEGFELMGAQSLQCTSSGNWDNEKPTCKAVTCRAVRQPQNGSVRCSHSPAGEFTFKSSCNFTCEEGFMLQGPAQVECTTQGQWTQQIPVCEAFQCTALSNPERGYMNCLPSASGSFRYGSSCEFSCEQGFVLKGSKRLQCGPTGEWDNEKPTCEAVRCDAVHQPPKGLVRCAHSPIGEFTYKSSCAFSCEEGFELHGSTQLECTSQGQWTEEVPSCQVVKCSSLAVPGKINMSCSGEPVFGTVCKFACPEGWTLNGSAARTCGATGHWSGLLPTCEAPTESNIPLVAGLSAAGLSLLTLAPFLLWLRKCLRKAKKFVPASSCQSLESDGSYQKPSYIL

Cc1ccc(Nc2ccc(O)c3c2C(=O)c2ccccc2C3=O)cc1
active: [2] 1.06 µM | [5] 0.435 µM
inactive: all other assays above

CC1CCC(C(C)CS)CC1S (stereo unspecified)
active: [1] 33.5 µM | [3] 36.4 µM | [4] 30.9 µM | [6] 34.8 µM | CD38, CD38 (gene 952) 32.8 µM | CD40, CD40 (gene 958) 31.6 µM | [7] 32.6 µM | [8] 30.8 µM | [9] 34.6 µM | [11] 20 µM | [13] 30.7 µM
inactive: [2] | [5] | [10] | [12]

CCCCCCCCCCCCCCCCCC(=O)OCC(CC)CCCC (stereo unspecified)
not listed: CD69, CD69 (gene 969)
inactive: all other assays above

Nc1cc([N+](=O)[O-])ccc1O
not listed: [2]
inactive: all other assays above

O=C(O)c1cn(-c2ccc(F)cc2)c2cc(N3CCNCC3)c(F)cc2c1=O
not listed: CD69, CD69 (gene 969)
inactive: all other assays above

COc1cc(C=O)ccc1OC(=O)C(C)C
not listed: [2]
inactive: all other assays above

O=[N+]([O-])c1cc(C(F)(F)F)ccc1Cl
not listed: CD69, CD69 (gene 969)
inactive: all other assays above

N#Cc1ccc(CC(=NNC(=O)Nc2ccc(OC(F)(F)F)cc2)c2cccc(C(F)(F)F)c2)cc1
active: [2] 2.68 µM
not listed: CD69, CD69 (gene 969)
inactive: all other assays above

c1ccc2c(c1)c1cccc3ccc4cccc2c4c31
active: [4] 0.369 µM
inactive: all other assays above

CN(CCOc1ccc(CC2SC(=O)NC2=O)cc1)c1ccccn1 (stereo unspecified)
active: [4] 24.9 µM | CD38, CD38 (gene 952) 20 µM | CD40, CD40 (gene 958) 20 µM | [7] 20 µM | [8] 20 µM | [11] 20 µM | [12] 20 µM
not listed: [2] | CD69, CD69 (gene 969)
inactive: all other assays above

BrC1CCC(Br)C(Br)CCC(Br)C(Br)CCC1Br (stereo unspecified)
active: [3] 4.67 µM | [6] 4.54 µM | CD38, CD38 (gene 952) 4.57 µM | CD40, CD40 (gene 958) 4.59 µM | [10] 2.03 µM | [12] 4.63 µM | [13] 4.67 µM
not listed: [2]
inactive: all other assays above

Cc1cc(C2(c3cc(C)c(O)cc3C)OS(=O)(=O)c3ccccc32)c(C)cc1O
inactive: [1] | [3] | [4] | [5] | [6] | CD38, CD38 (gene 952) | CD40, CD40 (gene 958) | CD69, CD69 (gene 969) | [7] | [8] | [9] | [10] | [11] | [12] | [13]
active: [10] 27.3 µM

CC(=O)/C=C/C1=C(C)CCCC1(C)C
not listed: [2] | CD69, CD69 (gene 969)
inactive: all other assays above

CC(C)(COC(=O)c1ccccc1)COC(=O)c1ccccc1
active: [3] 30.9 µM | [6] 26.2 µM | CD40, CD40 (gene 958) 32.3 µM | CD69, CD69 (gene 969) 31.7 µM | [8] 28.8 µM | [12] 20 µM
not listed: [2]
inactive: all other assays above
